Screening results from PubChem BioAssay.
Only some compounds are listed: those with a hit (about 9% of all), similar ones and a draw of the others.
Luc counter: Kinase-Glo luciferase inhibition (counter-screen) | Potency, µM (series often up to 38.3 µM), for the others: at the highest dose activity change, negative = inhibition, most hits filed as inhibitors | hit rate 0.28% among 200,000 | Kinase-Glo luciferase, ATP luminescence, 8 min | Q27757; active means well fitted curve in the direction sought with a large enough effect; inconclusive means small, poorly fitted or top-dose-only effect, or another doubt; inactive means no such curve, though single readings can be large; an effect the other way counts as inactive or inconclusive; further: nearly all actives have a fitted effect of over 60% in size
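Light output from Kinase-Glo luciferase with luciferin and 10 uM ATP in 50 mM imidazole pH 7.2, KCl, MgCl2, Tween 20, BSA; compound pin-delivered, 8-min ambient incubation, then luminescence read.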
IMPase Li cell: cell-permeable IMPase inhibitors with lithium potentiation | AID 1457 | Potency, µM (doses to about 59.4 µM), for inactives: at the highest dose activity, negative = IMPase inhibition, usual class: inhibitors | CHO-M1 cells, IP1 TR-FRET (IP-One), carbachol + lithium | hit rate 0.35% among 210,000; active means well fitted curve in the direction sought with a large enough effect; inconclusive means small, poorly fitted or top-dose-only effect, or another doubt; inactive means no such curve, though single readings can be large; an effect the other way counts as inactive or inconclusive;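 further: IP1 builds up when IMPase is blocked and the TR-FRET signal falls; plate controls were basal vehicle for no effect and high inhibitor control for full effect; nearly all actives have a fitted effect of over 50% in size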
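Test compounds were applied to CHO-M1 cells previously cultured for 16–30 h at 2000 per well. A small lithium amount accompanied them; after 30 min at 37C, IP1 was quantified by TR-FRET.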
HPGD block: HPGD (human) dehydrogenase inhibition | purified HPGD, NADH fluorescence kinetic, PGE2 substrate | Potency, µM, inactives show at the top dose activity change, negative = inhibition, hits mostly inhibitors | hit rate 4.3% among 150,000 | AID 894
Target sequence (P15428 whole entry, looked up): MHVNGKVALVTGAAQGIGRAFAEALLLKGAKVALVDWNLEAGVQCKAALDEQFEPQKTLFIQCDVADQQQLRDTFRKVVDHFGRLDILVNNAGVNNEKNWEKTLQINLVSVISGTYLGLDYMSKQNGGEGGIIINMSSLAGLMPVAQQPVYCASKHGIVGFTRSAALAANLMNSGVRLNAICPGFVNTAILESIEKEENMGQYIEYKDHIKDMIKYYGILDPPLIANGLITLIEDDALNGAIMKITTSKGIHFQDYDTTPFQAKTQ
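NADH formation kinetics: reaction with 30 uM PGE2 and 1 mM NAD+ (final), 20 nM enzyme, Tris-HCl pH 8 with Tween 20, after 15 min compound preincubation at room temperature. Fluorescence change, last versus first of five reads.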
ALDH1A1 block: blocks purified human ALDH1A1 activity | P00352 | Purified ALDH1A1, NADH fluorescence, propionaldehyde substrate | Potency, µM (series often up to 75.3 µM), for inactives: at the highest dose activity, negative = inhibition, most hits filed as inhibitors | hit rate 7.3% among 220,000 | AID 1030;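 further: plate controls were no enzyme wells and a reference inhibitor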
LMNA splice mod: modulators of lamin A splicing. AID 1487. hit rate 0.01% among 200,000. HeLa LMNA splicing GFP/RFP minigene ratio, 48 h. Potency, µM (series often up to 46.1 µM), without a hit: top-dose ratio change, negative = inhibition, most hits filed as inhibitors; active means well fitted inhibition curve with a large enough effect in the signal ratio, with a control signal flat, not every such curve was filed as active; inconclusive means small, poorly fitted or top-dose-only effect, or effect the other way, or a change in a side signal; the % refers to the signal ratio
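S3 HeLa cells stably expressing lamin A-EGFP splicing minigene plus DsRed2, 600 cells/well, 48 h compound exposure at 37C. Laser-scanning cytometry; analysed as GFP (500-530 nm)/RFP (575-640 nm) total intensity ratio; 0.5% DMSO vehicle.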
An asterisk follows results filed as active; ? = inconclusive; nt = no result shown; [ ] = remark or other dose. Unless noted, the call rests on the fitted dose curve; in most records, active means well fitted inhibition curve with a large enough effect (not every such curve was filed as active); inconclusive means small, poorly fitted or top-dose-only effect, or another doubt; inactive means no such curve, though single readings can be large or run the other way. Unless noted, on the % scale 0 is the no-effect control and ±100 the full control effect; potency means the concentration at half of the fitted maximal effect.

SMILES | Luc counter | IMPase Li cell | HPGD block | ALDH1A1 block | LMNA splice mod
CCOc1ccc(NC(=O)N2CCC(CN3CCc4ccccc4C3)CC2)cc1 | nt | nt | nt | nt | -9%[46 µM]
O=C(Nc1cccc(C(=O)O)c1)/C(=C\c1ccc2c(c1)OCO2)NC(=O)c1ccc(Br)o1 | -2% | -2% | nt | -7% | nt
COC(=O)C1C(=O)c2c([nH]c(C(=O)OC3CCCCC3)c2C)CC1C (stereo not drawn) | 1% | -5% | -7% | -1% | -13%
O=C(NCc1ccccc1)c1ccc2c(=O)n(CC3CCCO3)c(=S)[nH]c2c1 (stereo not drawn) | -1% | -10%[38.3 µM] | -5% | 2.8µM* | 19%
Cc1ccccc1CS(=O)(=O)Cc1ccc(C(=O)NCc2ccco2)o1 | 0% | -5%[38.3 µM] | 1% | -8% | 5%
CCOC(=O)c1c(NC(=O)CSc2nnc(CNc3ccc(Cl)cc3)o2)sc(C)c1C | 1% | 11% | -4% | 11µM* | -11%
COC(=O)C(CCCN1C(=O)c2ccccc2C1=O)(NC(C)=O)c1nn[nH]n1 (stereo not drawn) | 2% | 4% | nt | 1% | ?
CCN1C(=O)C(C(=O)c2ccccc2)SC1=S (stereo not drawn) | 2% | 7% | nt | 7.5µM* | -19%[46 µM]
CCOC(=O)CSc1nnc(CSc2nc3sc4c(c3c(=O)[nH]2)CCC4)n1-c1ccccc1 | -1% | 6%[38.3 µM] | 8.9µM* | 8% | 22%
C[C@H](NC(=O)c1ccco1)C(=O)Nc1cccc([N+](=O)[O-])c1 | 1% | 6% | nt | 3% | 7%[46 µM]
CN(C)c1ccc(C(c2nnnn2CCOC(=O)Nc2ccc(Cl)cc2)N2CCOCC2)cc1 (stereo not drawn) | 3% | 44%[38.3 µM] | -25% | 25µM* | 11%
CCCN1Cc2cccc(C(=O)NC(CC(=O)OCC)c3ccc(C)cc3)c2C1=O (stereo not drawn) | nt | 7% | nt | 13µM* | nt
Cc1ccccc1CS(=O)(=O)CCC(=O)NCCCN1CCN(c2ccccc2F)CC1 | 3% | 3%[38.3 µM] | -13% | 9% | 12%[0.0737 µM]
COCCOC(=O)C1=C(C)NC(=S)NC1c1cccs1 (stereo not drawn) | -1% | -1% | nt | 22µM* | 10%[46 µM]
COc1ccc(C(=O)N2CCCC(c3ccccc3)=N2)cc1 | -3% | -1% | nt | ? | 0%[46 µM]
CC(=O)Nc1ccc(NC(=O)CN(c2ccc(C(C)C)cc2)S(=O)(=O)c2ccccc2)cc1 | 1% | 5% | nt | -6% | nt
O=C1NN(c2ccccc2)C(=O)/C1=C/c1ccc(-c2ccc(Cl)c(C(=O)O)c2)o1 | -3% | 22% | nt | 13µM* | ?
O=C(O)/C(=C\c1cccc([N+](=O)[O-])c1)c1ccc(S(=O)(=O)N2CCCCC2)s1 | nt | nt | nt | 4µM* | nt
CCn1c(SCC(=O)Nc2cccc(C)c2)nc2c(c1=O)SC(C)C2 (stereo not drawn) | 6% | 12% | -22% | 20µM* | -15%
O=C1/C(=C\c2ccco2)SC(=S)N1Cc1ccccc1 | -1% | 3%[38.3 µM] | -21% | 14µM* | ?
COC(=O)c1c(-c2cccs2)csc1NC(=O)COc1c(C)ccc(C)c1C | nt | nt | nt | nt | 3%[46 µM]
COc1ccc(CNC(=O)Cn2c(=O)oc3cc(S(=O)(=O)NCc4ccccc4)ccc32)cc1 | nt | nt | nt | nt | 6%[46 µM]
Cc1cc(C)n(C(=O)CNc2ccc(C)c(C)c2)n1 | -8% | 10% | -2% | 25µM* | ?
Cc1noc(C)c1-c1cc(NCCN2CCOCC2)ncn1 | nt | 9% | nt | 20µM* | 0%
O=C(NC1CCCCC1)c1ccc(NS(=O)(=O)c2cccc3cccnc23)cc1 | 0% | -5% | nt | 7.9µM* | nt
SMILES | Luc counter | IMPase Li cell | HPGD block | ALDH1A1 block | LMNA splice mod
CC(C)c1ccc(/C=N/NC(=O)c2nnn(-c3nonc3N)c2CSC2=NCCS2)cc1 | 1% | -4% | -21% | 20µM* | ?
COc1ccc(C(=O)C2CCCN(C(=O)CCc3ccccn3)C2)c(C)c1 (stereo not drawn) | 4% | 4% | nt | 7% | nt
CCOc1ccc(/C=N/N(C)c2ccccc2)cc1OC | 6% | 22%[38.3 µM] | -10% | 7.9µM* | 1%
Cc1ccc(C)o1 | nt | -5% | -7% | -5% | nt
Cc1cc(NC(=O)c2ccccc2)nc2c1c(=O)oc1ccccc12 | -3% | 0% | nt | ? | -3%[9.22 µM]
COC(=O)c1ccc(NC(=O)Cc2ccc(F)cc2)cc1 | 0% | 6% | nt | 3% | 4%[46 µM]
Cc1nc2sc(C(=O)O)c(N)c2c2c1COC(C)(C)C2 | 1% | -3%[38.3 µM] | -13% | 14µM* | -7%
COc1ccc(/C=C/C(=O)c2cc3c(cc2N)OCO3)cc1 | ? | 2% | nt | 1% | nt
CC(C)OC(=O)[C@@H]1C=C[C@H](C)[C@@H](CCCCOCc2ccccc2)O1 | 0% | 7% | -10% | 2% | nt
O=C(O)c1cnc(-c2ccccc2)nc1Sc1ccc(Cl)cc1 | -2% | -8%[38.3 µM] | -2% | 2% | 5%
COc1cc(C(=O)NNC(=O)c2ccc(NC(C)=O)cc2)cc(OC)c1OC | -1% | 3% | nt | 5% | nt
COc1ccc(C2N(C(=O)N3CCOCC3)CCN2S(=O)(=O)c2ccc(C)cc2)cc1 (stereo not drawn) | 3% | 29%[38.3 µM] | -2% | -11% | 17%
COC(=O)c1ccc(C(=S)N2CCCCC2)cc1 | -2% | 1% | nt | -6% | 13%[46 µM]
COc1cccc(Cn2c(=O)c(-c3ccc(Cl)cc3)nc3cnc(N4CCNCC4)nc32)c1 | nt | 13% | nt | ? | ?
COC(=O)c1ccc(NC(=O)CN2C(=O)C3C4C=CC(C4)C3C2=O)cc1 (stereo not drawn) | -5% | 21%[38.3 µM] | 20µM* | 3% | 5%
C=C(C)C(=O)c1cccs1 | 2% | 2% | -7% | -2% | nt
CCOc1nc(OCC)nc(N2CCC(C)CC2)n1 | -2% | 31%[38.3 µM] | -3% | 10µM* | 18%
O=C(CSc1nnnn1-c1cccc2c1CCCC2)N1CCOCC1 | 1% | -6%[38.3 µM] | ? | 7.9µM* | ?
Cc1cccc(NC(=O)N(Cc2cc3cc(C)ccc3[nH]c2=O)CC2COCCO2)c1 (stereo not drawn) | -1% | 7% | nt | 32µM* | nt
